Experiments:
[1] = target: Small ribosomal subunit protein uS3 (UniProt P0A7V3)
[2] = target: Small ribosomal subunit protein uS8 (UniProt P0A7W7)
[3] = target: Small ribosomal subunit protein uS5 (UniProt P0A7W1)
[4] = target: Large ribosomal subunit protein eL36 (UniProt Q9Y3U8)

Small ribosomal subunit protein uS2, P0A7V0
listed as a hit [1]: yes
listed as a hit [2]: yes

Small ribosomal subunit protein uS10, P0A7R5
listed as a hit [1]: yes

Small ribosomal subunit protein uS4, P0A7V8
listed as a hit [3]: yes

Small ribosomal subunit protein uS5, P0A7W1
listed as a hit [2]: yes

Large ribosomal subunit protein eL15, P61313
listed as a hit [4]: yes

Reference: paper PMC12214610
